This is an account of results in PubChem BioAssay AID1851 (National Center for Advancing Translational Sciences (NCATS), 2009).

About 2,600 (16%) of roughly 16,000 compounds were called active. Another 20% or so got no clear call; they are omitted. These entries were drawn from the full list. A number with no mark means an inactive call. Calls follow the shape of the dose curve; as a rule, active = well fitted curve in the direction sought with a large enough effect; inconclusive = small, poorly fitted or top-dose-only effect, or effect the other way; inactive = no such curve, though single readings can be large or run the other way.
% is scaled to controls: 0 for no effect and ±100 for the full control effect.

This experiment deals with Cytochrome P450 2D6 (Homo sapiens) (UniProt P10635). Briefly: Cytochrome panel assay with activity outcomes. Conditions: recombinant CYP, pro-luciferin dealkylation, luminescence, p450-cyp2d6; series mostly up to 57.1 µM.
Cytochrome P450 2D6 (Homo sapiens), sequence (P10635 whole entry, looked up): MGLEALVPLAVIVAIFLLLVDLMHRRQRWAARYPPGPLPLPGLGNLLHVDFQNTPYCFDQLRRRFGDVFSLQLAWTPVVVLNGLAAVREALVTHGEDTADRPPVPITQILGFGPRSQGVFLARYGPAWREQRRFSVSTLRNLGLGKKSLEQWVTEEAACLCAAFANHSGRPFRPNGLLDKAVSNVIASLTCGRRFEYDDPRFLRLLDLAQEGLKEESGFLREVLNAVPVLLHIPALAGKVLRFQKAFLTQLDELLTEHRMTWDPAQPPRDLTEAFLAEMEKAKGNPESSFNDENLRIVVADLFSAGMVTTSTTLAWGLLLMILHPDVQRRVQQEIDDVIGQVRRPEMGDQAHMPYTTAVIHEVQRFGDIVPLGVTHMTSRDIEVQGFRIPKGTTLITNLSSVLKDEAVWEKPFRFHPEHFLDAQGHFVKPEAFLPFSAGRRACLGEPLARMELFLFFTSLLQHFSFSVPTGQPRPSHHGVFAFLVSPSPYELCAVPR
For the compound `CCNC(=S)N1CCC(NC(=O)C2CCCCC2)CC1`, the AC50 result was “inactive”.
For the compound `CN(C)CC(O)COc1cccc(OCC(O)CN(C)C)c1` (centres undefined), the AC50 result is “inactive”.
The same measure, in the same setting: the result for `Cc1n[nH]c(=S)n1/N=C/c1ccccc1OCc1ccc(Cl)cc1` reads “inactive”; that for `O=C1CSC(c2ccccn2)N1c1ccc(Cl)c(Cl)c1` (centres undefined), “inactive”.
Still for that read-out and setting: the result for `OCCN1CCOCCOCCN(CCO)CCN(CCO)CC1` reads “inactive”.
On the same count and under the same terms, to `CN1CCN(CC(O)c2ccccc2)CC1` (centres undefined) belongs “inactive”; to `Nc1ccc(S(=O)(=O)Nc2cnc3ccccc3n2)cc1`, “inactive”; to `Cn1cccc1C(=O)N1CCC2(CCN(Cc3ccccc3)CC2)CC1`, 7.94 µM (active).
For the compound `O=C(NCC1CCCO1)c1onc(CSc2ccccc2F)c1C(=O)O` (centres undefined), the AC50 result is “inactive”.
On to `C/C(=N\N=C1\NC(=O)CC(C(=O)O)S1)c1cccs1` (centres undefined), for which the AC50 entry is “inactive”.
Same read-out and setting: to `COc1ccc(-n2c(=O)c(-c3cn(C)c4ccccc34)nc3cncnc32)cc1` belongs “inactive”.
Same read-out and setting: the result for `COC(=O)c1ccc(C(NC(=O)c2ccccc2)[C@]2(C)C[C@H]2C2CCCCC2)cc1` (some centres undefined) reads “inactive”; that for `COc1ccc(N(C)S(=O)(=O)c2ccc3c(c2)CCC(=O)N3)cc1`, “inactive”.
Still for that read-out and setting: the result for `COc1ccc(NC(=O)N2CCCC3(CCN(C(=O)c4csnn4)CC3)C2)cc1` reads “inactive”; that for `Cc1cccc(C)c1NC(=O)CS(=O)CC(=O)NCCCc1ccccc1` (centres undefined), “inactive”.
In the case of `O=C(NC1CCCc2ccccc21)c1ccc(=O)[nH]c1` (centres undefined), the AC50 was 28.2 µM (active).
On the same count and under the same terms, the result for `CO[C@]1(NC(=O)C2SC(=C(C(N)=O)C(=O)O)S2)C(=O)N2C(C(=O)O)=C(CSc3nnnn3C)CS[C@H]21` (some centres undefined) reads “inactive”.
The same measure, in the same setting: to `COc1ccc(Oc2ncc3nc(-c4cc(F)cc(F)c4)c(=O)n(C)c3n2)cc1` belongs “inactive”; to `COc1ccc(CCNC(=O)C2CCN(S(=O)(=O)c3cccc4nsnc34)CC2)cc1OC`, “inactive”.
With `CC(Sc1nc(-c2ccccc2)cc(C(F)(F)F)n1)C(=O)N1CCCCC1` (centres undefined), the AC50 entry was “inactive”.
Same read-out and setting: to `S[C@@H]1CCCN(Cc2ccccc2)C1` belongs 0.794 µM (active); to `CC(C)c1cccc2cc3c(nc12)-c1cccc(=O)n1C3`, “inactive”; to `CC(C)NC(=O)N1CC2(CCN(C(=O)c3cc(C(F)(F)F)cc(C(F)(F)F)c3)CC2)C1`, 0.251 µM (active).
As to `O=C(O)Cc1nn(Cc2ccc(Br)cc2F)c(=O)c2ccccc12`, the AC50 result was “inactive”.
On the same count and under the same terms, to `COC(=O)c1c(-c2ccc3ccccc3c2)csc1NC(=O)Cc1ccc(OC)c(OC)c1` belongs “inactive”.
On the same count and under the same terms, to `C=CCNC(=O)c1ccccc1Cl` belongs “inactive”.
Same read-out and setting: to `COC(=O)C1=C(C)NC(C)=C([N+](=O)[O-])[C@@H]1c1ccccc1C(F)(F)F` belongs 6.31 µM (active).
As for `Cc1ccc(N=Nc2ccc(N)cc2C)c(S(N)(=O)=O)c1`, the activity, negative = inhibition was 3.5% [at 11.4 µM].
Regarding `O=C(Nc1ccccc1)N1CCCC2(CCNCC2)C1`, the AC50 entry was “inactive”.
The same measure, in the same setting: the result for `O=C(c1cnccn1)N1CCC2(CC1)CN(c1cccc(-c3ccccc3)c1)C2` reads “inactive”.
In the case of `COC(=O)CN(c1ccccn1)S(=O)(=O)c1ccccc1`, the AC50 entry is “inactive”.
Regarding `CCCCCC(=O)Nc1cc2[nH]c(=O)cc(COC)c2cc1C`, the AC50 result was “inactive”.
In the case of `CCCCCCc1c(C[C@H](N)C(=O)O)o[nH]c1=O`, the AC50 entry is “inactive”.
The same measure, in the same setting: the result for `CCOC(=O)CSc1ncc(OC)c(Sc2ccc(Cl)cc2)n1` reads “inactive”; that for `CCOC(=O)C1=C(C)NC(=S)NC1c1cccc(O)c1` (centres undefined), “inactive”; that for `CNC(=S)N1CCN(c2ccccc2OC)CC1`, “inactive”.
Same read-out and setting: the result for `CSc1nc2nc3c(c(=O)n2[nH]1)CN(Cc1ccccc1)CC3` reads “inactive”; that for `Cc1cccc(CCNc2nc3ccccc3n3nnnc23)c1`, “inactive”.
On the same count and under the same terms, to `C/C(CCC(=O)OC[C@@H]1O[C@H](C#Cc2ccccc2)C=C[C@@H]1Oc1ccc(C)cc1)=N/O[C@@H](C)CN1CCCc2nc(C)c(C)cc21` belongs 3.16 µM (active).
As for `COc1ccc(C[C@@H]2C(=O)N[C@H](C)C(=O)N(C)[C@@H]3Cc4ccc(cc4)Oc4cc(ccc4O)C[C@H](C(=O)N[C@@H](C)C(=O)N[C@H](C)C(=O)N2C)N(C)C3=O)cc1`, the activity, negative = inhibition is -5.02% [at 11.4 µM].
Consider `CCc1ccc(CN(C(=O)c2cc3ccccc3oc2=O)C2CCS(=O)(=O)C2)cc1` (centres undefined), for which the AC50 entry is “inactive”.
Turning to `COc1ccc2c(c1)C(=NN)c1cc(OC)ccc1-2`, the AC50 was 22.4 µM (active).
Same read-out and setting: to `CCc1nnc(NC(=O)c2c(C)nn(-c3ccccc3)c2Cl)s1` belongs “inactive”; to `CN(C)CCOC(=O)COc1ccc(Cl)cc1`, “inactive”; to `COc1cccc(-c2nc(NCCNC(C)=O)c3ccccc3n2)c1`, 3.98 µM (active).
The same measure, in the same setting: the result for `COc1ccc(NC(=O)c2ccc(C)cc2Cl)c([N+](=O)[O-])c1` reads 0.891 µM (active); that for `C#CCN(C)Cc1ccccc1`, “inactive”.
Same read-out and setting: to `O=S(=O)(c1cccc2nsnc12)N1CCCC1` belongs “inactive”.
In the case of `CN(C)c1ccc(-c2cc(N(C)Cc3ccco3)ncn2)cc1`, the AC50 is 7.94 µM (active).
On the same count and under the same terms, the result for `c1ccc(Nc2ncnc3ccc(-c4cccnc4)cc23)cc1` reads “inactive”; that for `Cc1nn(C)c(C)c1CNC(=O)c1cnn2c1NC(c1ccccc1)CC2C(F)(F)F` (centres undefined), “inactive”.
For `CN(Cc1ccco1)c1ccnc(-c2cccnc2)n1`, the half-maximal activity concentration (AC50) is 7.94 µM (active).
`CCNc1ncc2nc(-c3cn(C)c4ccccc34)c(=O)n(Cc3ccc(F)cc3)c2n1`: the AC50 entry was “inactive”.
Still for that read-out and setting: to `Cc1occc1C(=O)NNC(=O)Cc1ccccc1` belongs “inactive”; to `O=C(Nc1cc(Sc2ccccn2)cc([N+](=O)[O-])c1)c1ccc(Cl)cc1`, 8.91 µM (active).
Take `N[C@@H](CO)C(=O)O`: the AC50 entry is “inactive”.
Consider `COc1ccc2c(c1)C(=O)N(CCc1ccc(S(=O)(=O)NC(=O)NC3CCCCC3)cc1)C(=O)C2(C)C`, for which the activity, negative = inhibition was 2.46% [at 25.6 µM].
Consider `O=C(/C=C/c1ccc(Br)cc1)NC1CCCCCC1`, for which the AC50 result is “inactive”.
Still for that read-out and setting: the result for `O=C(N/C(=C/c1ccc(Br)cc1)c1nc2ccccc2[nH]1)c1ccco1` reads 12.6 µM (active).
